Hits are enriched below; roughly 16% of the tested compounds scored in any of these assays.
DT40 TDP1 CPT – qHTS for Inhibitors of human tyrosyl-DNA phosphodiesterase 1 (TDP1): qHTS in cells in presence of CPT; chicken DT40 Tdp1-/-;hTDP1 cells + 20 nM CPT, ATP luminescence, 48 h; Potency, µM (doses to about 46.2 µM), for inactives: at the highest dose activity change, negative = growth inhibition, hits mostly inhibitors; 420,000 tested, 12% active; further: potency means the concentration at half of the fitted maximal effect; on the % scale 0 is the no-effect control and ±100 the full control effect; nearly all actives have a fitted effect of over 55% in size
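Chicken DT40 Tdp1-/- cells complemented with human TDP1, 400 cells/well, exposed to compounds plus 20 nM camptothecin for at least 48 h at 37 C; viability read as ATP content by CellTiter-Glo luminescence.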
TDP1 inh – qHTS Assay for Inhibitors of Tyrosyl-DNA Phosphodiesterase (TDP1) | AID 485290, 2010 | Potency, µM (doses to about 130 µM), for the others: at the highest dose activity change, negative = inhibition, hits mostly inhibitors | recombinant TDP1, AlphaScreen DNA substrate cleavage | 350,000 tested, 0.28% active; further: potency means the concentration at half of the fitted maximal effect; on the % scale 0 is the no-effect control and ±100 the full control effect; nearly all actives have a fitted effect of over 40% in size
Target sequence (Q9NUW8 whole entry, looked up): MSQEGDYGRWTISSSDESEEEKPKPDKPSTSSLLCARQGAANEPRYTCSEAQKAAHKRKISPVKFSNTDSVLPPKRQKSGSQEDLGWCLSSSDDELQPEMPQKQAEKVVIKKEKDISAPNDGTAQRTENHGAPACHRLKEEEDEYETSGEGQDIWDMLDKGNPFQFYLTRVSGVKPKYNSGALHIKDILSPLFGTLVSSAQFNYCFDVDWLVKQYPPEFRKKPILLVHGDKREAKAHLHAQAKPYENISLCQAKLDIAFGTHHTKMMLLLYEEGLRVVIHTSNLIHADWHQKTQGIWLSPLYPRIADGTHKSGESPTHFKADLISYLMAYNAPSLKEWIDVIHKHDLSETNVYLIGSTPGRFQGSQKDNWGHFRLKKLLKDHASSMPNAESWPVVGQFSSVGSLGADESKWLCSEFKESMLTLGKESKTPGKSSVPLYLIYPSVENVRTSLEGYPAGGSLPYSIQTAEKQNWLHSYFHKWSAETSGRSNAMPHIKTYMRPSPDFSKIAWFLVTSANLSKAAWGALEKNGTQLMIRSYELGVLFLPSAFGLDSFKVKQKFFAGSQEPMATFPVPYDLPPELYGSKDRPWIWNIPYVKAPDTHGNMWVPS
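Steps: enzyme plus compound, 15 min RT; add biotin/phosphotyrosine-FITC oligonucleotide (15 nM final), react 5 min; add donor/acceptor beads (10 ug/ml final), 10 min; read AlphaScreen. Tdp1 at 1 nM final.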
miR-21 act – qHTS Assay for Modulators of miRNAs and/orActivators of miR-21. 340,000 tested, under 10 active. Potency, µM (top dose mostly 38.3 µM), for the others: at the top dose activity change, positive = activation, hits mostly activators. HeLa miR-21 FLuc reporter, luciferase, 48 h. AID 2288, 2010;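 further: % of control where 0% means no effect; miR-21 action dims this reporter so a rising signal means less miR-21 action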
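HeLa cells endogenously expressing miR-21, stably carrying CMV-driven firefly luciferase with a downstream miR-21 binding site, 2000 cells/well. Titrations up to approximately 40 uM, 48 hours; luciferase luminescence read.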
TDP1 cell noCPT – qHTS for Inhibitors of human tyrosyl-DNA phosphodiesterase 1 (TDP1): qHTS in cells in absence of CPT. DT40 Tdp1-/- hTDP1 cells, no CPT, ATP luminescence, 48 h. Potency, µM (highest dose often 46.2 µM), inactives show top-dose activity change, negative = growth inhibition, hits mostly inhibitors. 420,000 tested, 15% active; further: potency means the concentration at half of the fitted maximal effect; on the % scale 0 is the no-effect control and ±100 the full control effect; nearly all actives have a fitted effect of over 55% in size
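DT40 Tdp1-/-;hTDP1 cells, no CPT (DMSO vehicle only), 400 cells/well; compounds pin-transferred; ≥48 hr, 37 °C; CellTiter-Glo 30 min RT dark, luminescence read.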
uPA surface inh – qHTS for Inhibitors of Cell Surface uPA Generation; cell surface uPA generation assay, qHTS; Potency, µM (top dose mostly 38.3 µM), without a hit: at the highest dose activity change, negative = inhibition, most hits filed as inhibitors; 330,000 tested, 0.31% active; AID 540303, 2011; active means well fitted inhibition curve with a large enough effect; inconclusive means small, poorly fitted or top-dose-only effect; inactive means no such curve, though single readings can be large or run the other way; tested in mouse RAW 264.7 cells; further: potency means the concentration at half of the fitted maximal effect; on the % scale 0 is the no-effect control and ±100 the full control effect; nearly all actives have a fitted effect of over 55% in size
* = called active by the depositor; ? = inconclusive; · = no result shown; [ ] = dose if it differs, or a comment. Unless noted, the call rests on the fitted dose curve; in most records, active means well fitted curve in the direction sought with a large enough effect; inconclusive means small, poorly fitted or top-dose-only effect, or another doubt; inactive means no such curve, though single readings can be large; an effect the other way counts as inactive or inconclusive.

SMILES	DT40 TDP1 CPT	TDP1 inh	miR-21 act	TDP1 cell noCPT	uPA surface inh
CCCc1nnc(NC(=O)CCC(=O)N2CCN(CCOc3ccc(C)cc3)CC2)s1	?	6.8%	8.5%	?	0.0%
COc1ccccc1CNC(=O)COC(=O)c1ccc(C(=O)c2ccccc2)cc1	-3.7%	-0.4%	·	-10.0%	4.1%
CCc1ccc(/C=c2\s/c(=C\C(=O)C(C)(C)C)[nH]c2=O)cc1	?	10.7%	12.4%	23.1µM*	-2.9%
Cn1c2ccccc2c(=O)c2ccc(C#CC3(O)CCCCC3)cc21	13µM*	·	-7.9%	10.3µM*	?
COc1ccc2nc(C)cc(SCC(=O)N/N=C/c3ccc(O)c(O)c3)c2c1	?	8.1%	-9.1%	29.1µM*	-12.6%
CCn1c(SCC(N)=O)nnc1-c1cc2c(C)nn(-c3ccccc3)c2s1	?	4.2%	-10.8%	29.1µM*	-5.1%
CCCNC(=O)C1(C)CCCN(Cc2ccc(-c3ccccc3)o2)C1 (stereo not drawn)	23.1µM*	·	·	20.6µM*	·
Cc1ccc(-c2nnc3n2N=C(c2ccccc2Br)CS3)cc1	11.6µM*	0.0%	-31.1%	8.2µM*	-9.6%
CCN(CCCNC(=O)C1CCN(S(=O)(=O)CC)CC1)c1ccccc1	-22.2%	-2.2%	-3.2%	-20.7%	4.0%
COc1ccc2nc(C)cc(SCC(=O)N/N=C/c3cccc4ccccc34)c2c1	7.08µM*	10.5%	18.5%	12.6µM*	·
Cc1ccc(-n2nc(C)c(C(C)(O)C(F)(F)F)c2N)cc1 (stereo not drawn)	-0.3%	0.6%	-21.8%	-5.2%	3.4%
CCOC(=O)C1CCCN(C2=NC(=O)/C(=C/c3ccc(OC)c(OC)c3)S2)C1 (stereo not drawn)	?	·	-4.4%	9.2µM*	-1.5%
CCOC(=O)C1=C(C)NC(C)=C(C(=O)OCC)C1c1ccc([N+](=O)[O-])s1	14.6µM*	0.0%	13.2%	10.3µM*	1.7%
CC(C)c1ccc(C2=CC(c3ccc(C(C)C)cc3)n3nnnc3N2)cc1 (stereo not drawn)	14.6µM*	3.8%	-41.3%	14.6µM*	·
COc1ccc(OC)c(C2=Nn3c(nnc3-c3cccc(OC(C)C)c3)SC2)c1	13µM*	2.1%	-2.4%	11.6µM*	-0.8%
CON/C=C(\C=Nc1ccc(F)cc1)c1ncc(C(F)(F)F)cc1Cl	-3.4%	4.2%	-0.9%	1.4%	4.9%
CCOc1ccc2nc(NC(=O)CN3CCN(CC)CC3)sc2c1	0.7%	2.2%	-22.8%	?	-3.4%
Cc1ccc(CSC2=NCCN2C(=O)c2ccc([N+](=O)[O-])cc2)cc1	-9.3%	7.2%	15.5%	-6.3%	5.9%
CN(Cc1cccc(F)c1)C(=O)c1ccccc1Sc1ccccc1C#N	?	-4.2%	-6.5%	?	-5.1%
Cc1ccc(CN2C(=O)c3ccccc3Sc3ccc(C(=O)NC4CCCC4)cc32)cc1	?	0.0%	0.2%	?	·
O=C(OCC(O)C(O)C(O)COC(=O)c1ccccc1)c1ccccc1 (stereo not drawn)	11.7%	·	·	2.8%	10.2%
COCCn1c(=N)c(S(=O)(=O)c2ccc(Br)cc2)cc2c(=O)n3ccccc3nc21	?	3.9%	-4.1%	20.6µM*	4.4%
COCC(=O)Oc1c(Sc2ccc(C)cc2)c(C)nn1C(C)(C)C	-21.4%	2.9%	10.6%	-23.9%	·
Cc1cc(-c2nnc3n2N=C(c2ccc(-c4ccccc4)cc2)CS3)n[nH]1	23.1µM*	1.0%	4.8%	14.6µM*	5.7%
CC(=O)Nc1nc(-c2ccc3c(c2)CCN3C(=O)C2CC2)c(C)s1	1.46µM*	·	?	1.3µM*	-6.0%
SMILES	DT40 TDP1 CPT	TDP1 inh	miR-21 act	TDP1 cell noCPT	uPA surface inh
CCOc1ccccc1C(=O)Oc1c(Sc2ccccc2)c(C)nn1C(C)(C)C	-18.9%	0.0%	5.3%	-4.9%	·
O=C(c1ccc(CS(=O)c2ccccc2Cl)o1)N1CCN(c2ccccn2)CC1 (stereo not drawn)	3.66µM*	4.5%	21.2%	2.06µM*	?
CC(=O)Nc1ccc(NC(=O)Cn2c(-c3ccc(F)cc3)cnc2SCC(=O)Nc2c(C)cccc2C)cc1	4.1%	0.0%	-2.0%	-3.2%	2.5%
Cc1cccc(NC(=S)N(Cc2cccc(Br)c2)CC2CCC(C(=O)O)CC2)c1 (stereo not drawn)	-17.4%	1.1%	2.7%	?	-20.2%
CCc1nc2c(OCc3cccc(Cl)c3)cccn2c1N(C)C(=O)C(C)C	16.4µM*	·	·	18.4µM*	·
Fc1ccc(-n2ncc3c(Nc4cccc(Cl)c4)ncnc32)cc1	?	2.6%	-12.5%	?	·
N#Cc1ccc(C(=O)Nc2ccc(S(=O)(=O)NC3=NCCCCC3)cc2)cc1	?	-5.1%	7.2%	?	-0.4%
O=C(O)c1ccc(-c2ccc(/C=C3\NC(=O)N(Cc4ccc(Cl)cc4)C3=O)o2)cc1	?	12.6µM*	2.7%	-22.8%	3.9%
Cc1cccc(C(=O)N[C@@H](C)C(=O)N2CCN(c3ncccn3)CC2)c1	3.4%	-0.2%	·	-19.3%	-13.4%
CC1CCCCN1Cc1nc2c(c(=O)n(C)c(=O)n2C)n1Cc1c(F)cccc1Cl (stereo not drawn)	7.31µM*	·	-0.3%	10.3µM*	-8.0%
COc1ccc(-c2cc(C(F)(F)F)nc(SCC(=O)NCCc3ccccc3)n2)cc1OC	?	3.2%	-22.4%	?	·
CC(C)Oc1ccc2c(c1)OC(c1ccccc1)(C(F)(F)F)NC2=O (stereo not drawn)	?	0.0%	17.4%	25.9µM*	-0.3%
CN(C)CCNC(=O)c1ccc(-c2cnn(C)c2)c2ccoc12	4.3%	·	·	-17.7%	·
CC1(C(=O)NS(=O)(=O)C2CC2)CCCN(C(=O)c2ccccc2C(F)(F)F)C1 (stereo not drawn)	6.51µM*	·	·	5.8µM*	·
COc1ccccc1CNC(=O)CSc1nc(-c2ccc(OC)c(OC)c2)cc(C(F)(F)F)n1	?	-4.2%	-2.6%	?	·
COc1cccc(/C=N/NC(=O)c2cc3cc([N+](=O)[O-])ccc3s2)c1O	0.92µM*	1.1%	23.1%	0.461µM*	-3.5%
O=C1OCCN1CC(=O)N1CCc2c([nH]c3ccccc23)C1c1ccccn1 (stereo not drawn)	-10.0%	4.9%	-1.5%	-16.1%	0.9%
O=S(=O)(c1ccccc1)N1CCC2(CCN(c3ccc(-c4ccccc4)cc3)CC2)CC1	?	·	·	-6.2%	·
CC(=O)c1ccc(NC(=O)c2cc(Cl)sc2Cl)cc1	?	0.0%	-66.6%	?	-0.6%
